Reference: paper PMC12136788
Numbering of substitutions follows the chain as printed. Whole data set: some 24,000 sequences, median “enrichment r” near 0.99, cut for the highest 2% near 3.7. For the sample, the highest values were picked, then their nearest neighbours and some sequences at random.

T1: UNK ZnF1-3 (human, UniProt Q9C0B0 31-174)
T1 sequence: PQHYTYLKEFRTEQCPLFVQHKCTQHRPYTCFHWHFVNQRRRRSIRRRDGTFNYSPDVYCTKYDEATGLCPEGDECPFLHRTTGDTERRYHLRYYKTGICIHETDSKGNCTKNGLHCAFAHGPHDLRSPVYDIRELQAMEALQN

B1: chr16:45382771:45382772:-_ENSMUSG00000022661_ENSMUST00000163230|mus_mus|mus_mus_mus_hu_True|8_48 (ssRNA)
RNA: GGGAGUUCUACAGUCCGACGAUCCUGGGUCAUGUUAUAAGACAAAUGGACAGGGAGGGCAUGCUUCUCAAAAAAUGUGAGCUAUUGACUAAGACUAACAAUAUUUAUCUAGCUAUAAAAAUAAGUUUUAAAUGGACGUUAAGACAACAGAGGAUUGAGCAUCA
B2: chr16:45382771:45382772:-_ENSMUSG00000022661_ENSMUST00000163230|mus_mus|mus_mus_mus_hu_True|8_8 (ssRNA)
RNA: B1 RNA with A87U
B3: chr16:45382771:45382772:-_ENSMUSG00000022661_ENSMUST00000163230|mus_mus|mus_mus_mus_hu_True|8_108 (ssRNA)
RNA: B1 RNA with G27A, C30G, A31U, G33A, A36G, A87U
B4: chr16:45382771:45382772:-_ENSMUSG00000022661_ENSMUST00000163230|mus_mus|mus_mus_mus_hu_True|8_38 (ssRNA)
RNA: B1 RNA with A87U, U105G, A106C
B5: chr14:62207507:62207508:+_ENSG00000100644_ENST00000337138|hu_mus|FALSE|FALSE (ssRNA)
RNA: GGGAGUUCUACAGUCCGACGAUCUGACAACUGAUCAAAGGAACGUAACUGGAAAUCAUCAUCCAUUGGGAUAUAGGGAGCCAGCAUCUCCAAAUCUAAAUCAGUGUCCUGAGUUGAAAAUGGAUUCUUUGCCUCUGUGUCUUCCAACAGAGGAUUGAGCAUCA
B6: chr9:95013113:95013114:-_ENSG00000196305_ENST00000443024|hu_hu|hu_hu_hu_mus_False|28_58 (ssRNA)
RNA: GGGAGUUCUACAGUCCGACGAUCCUCAGUCAGAAAGGGCGUGUAAGGGGCCAUCAGUCUGCACAGAGAAAGCAGGACACUAAACAAUGUCUCCAGAGCCAUGACACAAUCCUCCAUCCCACUCUCACCCUUUAACCUCCUCCUCAACAGAGGAUUGAGCAUCA
B7: chr9:14812383:14812384:-_ENSMUSG00000031934_ENSMUST00000164273|mus_mus|FALSE|FALSE (ssRNA)
RNA: GGGAGUUCUACAGUCCGACGAUCAUAGCUCAAGUAGAUACAUGCCAACAGUAUAACCACAAAUGUCACCAGCCGGCAGCUAAUGUAUUUCAUGAUUAAAUGACUAGAGUUCUUUUUUGUCUUCAAGUACUGCUCCACGAUUGGCAACAGAGGAUUGAGCAUCA
B8: chr5:128448638:128448639:+_ENSG00000066583_ENST00000173527|hu_mus|hu_hu_hu_mus_False|48_58 (ssRNA)
RNA: GGGAGUUCUACAGUCCGACGAUCGGCACUCGCCUUAAUUAGGUUCUGAAUUUCCUUGAACUUCGGGUGGUCUUUGUCAGCUACCAGCUGAAGCAGAACAGCCUCACUAGUGGUCACGAUGAUCCCAGUGCGGGCAAGACGCUCCAACAGAGGAUUGAGCAUCA
B9: chr10:121347744:121347745:-_ENSG00000151923_ENST00000436547|hu_mus|FALSE|FALSE (ssRNA)
RNA: GGGAGUUCUACAGUCCGACGAUCCGAUCUGACUGAAUAACUGAAGAAUAAGGACUUCUGUCACAUCUCUGGAGAGGUUACCUACGUAUAGAGUCCGGGGCUGUCCGUCGUCUUCCAUCAUGGUGGGUGCGACGGAGUGAUCCCCAACAGAGGAUUGAGCAUCA
B10: 89385701_89385821_685_3pUTR_ENSMUSG00000031652_ENSMUST00000034074|mouse|control|control (ssRNA)
RNA: GGGAGUUCUACAGUCCGACGAUCUCUGCGUGGGCUUCAACAAACUGUCUGAAUUCCCGUUUGAUUUCCGACUCUCUCUGAUUACUGGGGAGGUUCUCGUUGCUCUCAAAGAGCUUCACAAACUGCUGAAUGUGACUCCUGGCCCAACAGAGGAUUGAGCAUCA
B11: chr1:130171486:130171487:+_ENSMUSG00000026353_ENSMUST00000027592|perfect_dup|FALSE|FALSE (ssRNA)
RNA: GGGAGUUCUACAGUCCGACGAUCUGACGAUGUUACUCUCACUGAAGUCUGUGUGGGAGGCGGAUUACUAAACAAGAAAUUGCUAAUUAAUCUCCAGAUGGCAAGGAAUGGAUAAAGCACUGUUCCCAACAAGGUCCAAAUGUCCAACAGAGGAUUGAGCAUCA
B12: chr12:16048344:16048345:+_ENSG00000023734_ENST00000419869|hu_hu|hu_hu_hu_mus_True|8_8 (ssRNA)
RNA: GGGAGUUCUACAGUCCGACGAUCAGAUCGUCCAUAAGUAAUAACCAAAAUCUCUCCUUCAGGAAUAUACUCCAUGCUGCUAACAGACAUAUUAAAAUUCAGAGAUUUCACUUCUGUCAUUGUGGCAUGAUCCCAAAGCCGAACCAACAGAGGAUUGAGCAUCA
B13: chr1:130171486:130171487:+_ENSMUSG00000026353_ENSMUST00000027592|perfect_dup|motif|central (ssRNA)
RNA: B11 RNA with U83G, A84G
B14: chr1:130171486:130171487:+_ENSMUSG00000026353_ENSMUST00000027592|perfect_dup|FALSE|FALSE (ssRNA)
RNA: GGGAGUUCUACAGUCCGACGAUCUGUGGAUGUGGCUCUUGCUGAAGUCUGUGCAGGAGGAGGAUUGCUAAAUAAAAAAUUGCUAAUUAAUCUCCAUAUGGCCAGGAAUGGAUAAAGCACCGUCCCCAGUAAUGUCCAAAUGUCCAACAGAGGAUUGAGCAUCA
B15: chr19:16212804:16212805:+_ENSG00000167460_ENST00000300933|hu_mus|hu_hu_hu_mus_False|8_88 (ssRNA)
RNA: GGGAGUUCUACAGUCCGACGAUCAACAAUUCUGGAGUGAAGGAAAGCAUCAAGGAUGAACAGCAUUAAAGCUCAGUCAGAAGGCACAUGGGCAACAAUGAUCACCCCAGCAUUCUCGCUUGGAAUGUGCUUGAGAAAUCUGUUCAACAGAGGAUUGAGCAUCA
B16: chr1:130171486:130171487:+_ENSMUSG00000026353_ENSMUST00000027592|perfect_dup|motif|central (ssRNA)
RNA: B14 RNA with U83G, A84G
B17: chrX:102931482:102931483:-_ENSG00000123562_ENST00000441076|hu_hu|FALSE|FALSE (ssRNA)
RNA: GGGAGUUCUACAGUCCGACGAUCAAUUGCAUCUACAUUUUUCUUGGCAGGGAGUUGAAACAGCUGCUUCUGCCUGGUAACUAAGUCCCAGUCCUCAACAAGCCAUGGUUUUAAUUCUUCAGGAAUCUUCACUUUAACCUCCAUCAACAGAGGAUUGAGCAUCA
B18: chr4:131761308:131761309:-_ENSMUSG00000040025_ENSMUST00000102570|mus_mus|motif|central (ssRNA)
RNA: GGGAGUUCUACAGUCCGACGAUCGCUGACUGUCCAUCAAUCAUGGCUCCACCUAAGGAGCUGGGUGCAUAAGCGUAAUUGCGGCGGUAUCCAGAGCUUUGAGUAGACUGUCCCUGAGAACUGUUAUUUCCCCAUGCUGAGAAGCAACAGAGGAUUGAGCAUCA
B19: chr17:15081082:15081083:+_ENSMUSG00000050088_ENSMUST00000052691|mus_mus|motif|central (ssRNA)
RNA: GGGAGUUCUACAGUCCGACGAUCUGCUCCAGCAUAUUCAAGGGAUCAGAAGAGAAUUUCAAGCACCAGUUUCAAAAUGCGGAUCAAUAUCGUCCAGAGAACUGAUUCCUCCUCUUGGGCUGCCUCUUCUGGAGCGUAAGCCUGCAACAGAGGAUUGAGCAUCA
B20: chr14:14948730:14948731:-_ENSMUSG00000021737_ENSMUST00000022256|mus_mus|FALSE|FALSE (ssRNA)
RNA: GGGAGUUCUACAGUCCGACGAUCAAAAACUGAAUAACGGCAUUCAUAGAGAGAAAACAGAUACUGCCGAACUGCUGGAAGACUGUGCAACACUUCAAGGAUCUCUGCCCCUUUAAUGACCUUUUCCCUGAGGUCCGGCCUUUCCAACAGAGGAUUGAGCAUCA
B21: chr18:2804189:2804190:+_ENSG00000101596_ENST00000320876|hu_hu|FALSE|FALSE (ssRNA)
RNA: GGGAGUUCUACAGUCCGACGAUCCAAUGCCUUGGAUUUAAAACAUGACUCCUUCUUGAUACAAUGAAUUAUAAAAGCAAACUAGUUCCACAUAUUAAUUAUACGUUCAAGUCUAGUUCCUAAAAAGUCAUUUCUCUUUAACCUCAACAGAGGAUUGAGCAUCA
B22: chr15:76909541:76909542:-_ENSMUSG00000033565_ENSMUST00000166610|perfect_dup|FALSE|FALSE (ssRNA)
RNA: GGGAGUUCUACAGUCCGACGAUCCAACAUGAUCAAUAAUUUAUACACAUGGAGAGUAAUACAAAAAAUAAUGAAUAAAAGCUAAAGAUCUAACUACUCAACCUUCACAAUUCCAGCUACUUGAUAAUAGGAGUAACCCAAUGACAACAGAGGAUUGAGCAUCA
B23: chr15:76909541:76909542:-_ENSMUSG00000033565_ENSMUST00000166610|perfect_dup|motif|central (ssRNA)
RNA: B22 RNA with U82G, A83G
B24: chr2:47387792:47387793:-_ENSG00000143933_ENST00000272298|hu_hu|hu_hu_hu_mus_True|28_38 (ssRNA)
RNA: GGGAGUUCUACAGUCCGACGAUCUAAGGACAAUGACAGUAAGAUAAGGGAAGAAAACAUGGAGGAAUGAAGUCCUAAUUACUAUACAUGCAUAUUUUUUUGACAGUAGGGAGAAACACCUUUUACAGAUAAGUUACAAACAAACAACAGAGGAUUGAGCAUCA

target: T1, UNK ZnF1-3; experiment: nsRBNS (natural sequence RNA bind-n-seq); RBNS binding buffer (assumed for nsRBNS): 25 mM Tris pH 7.5, 150 mM KCl, 3 mM MgCl2, 0.01% Triton X-100, 500 ug/ml BSA, 20 U/ml SUPERase-In, 4 C; UNK is unkempt and MSI1 is Musashi-1; names of the RNAs are library labels; protein concentration not given here; high values mean tight binding

Row | Binder | binding signal [enrichment R]
1 | B1 | 5.59
2 | B2 | 3.98
3 | B3 | 3.42
4 | B4 | 3.88
5 | B5 | 1.17
6 | B6 | 1.38
7 | B7 | 0.953
8 | B8 | 0.822
9 | B9 | 0.644
10 | B10 | 0.876
11 | B11 | 4.56
12 | B12 | 1.38
13 | B13 | 3.3
14 | B14 | 4.56
15 | B15 | 1.57
16 | B16 | 3.3
17 | B17 | 1.04
18 | B18 | 1.17
19 | B19 | 1.62
20 | B20 | 1.41
21 | B21 | 1.05
22 | B22 | 6.42
23 | B23 | 8.91
24 | B24 | 1.79
